Laboratory results: publication PMC4336329 (PLoS ONE, 2015)
Among all 310,000 compounds or so, about 14,000 (4.5%) showed an effect of 50% or more. Effects have a minus sign here. This excerpt belongs to a sample that is enriched for strong results.

biological target: human ether-à-go-go-related gene (hERG) potassium channel (human, UniProt Q12809); assay: primary screen, population patch clamp on CHO cells stably expressing hERG; higher = less effect of the substance
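Also: peak tail current of the secondary pulse compared with the same well before compound.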

Sequence of human ether-à-go-go-related gene (hERG) potassium channel (Q12809 whole entry, looked up): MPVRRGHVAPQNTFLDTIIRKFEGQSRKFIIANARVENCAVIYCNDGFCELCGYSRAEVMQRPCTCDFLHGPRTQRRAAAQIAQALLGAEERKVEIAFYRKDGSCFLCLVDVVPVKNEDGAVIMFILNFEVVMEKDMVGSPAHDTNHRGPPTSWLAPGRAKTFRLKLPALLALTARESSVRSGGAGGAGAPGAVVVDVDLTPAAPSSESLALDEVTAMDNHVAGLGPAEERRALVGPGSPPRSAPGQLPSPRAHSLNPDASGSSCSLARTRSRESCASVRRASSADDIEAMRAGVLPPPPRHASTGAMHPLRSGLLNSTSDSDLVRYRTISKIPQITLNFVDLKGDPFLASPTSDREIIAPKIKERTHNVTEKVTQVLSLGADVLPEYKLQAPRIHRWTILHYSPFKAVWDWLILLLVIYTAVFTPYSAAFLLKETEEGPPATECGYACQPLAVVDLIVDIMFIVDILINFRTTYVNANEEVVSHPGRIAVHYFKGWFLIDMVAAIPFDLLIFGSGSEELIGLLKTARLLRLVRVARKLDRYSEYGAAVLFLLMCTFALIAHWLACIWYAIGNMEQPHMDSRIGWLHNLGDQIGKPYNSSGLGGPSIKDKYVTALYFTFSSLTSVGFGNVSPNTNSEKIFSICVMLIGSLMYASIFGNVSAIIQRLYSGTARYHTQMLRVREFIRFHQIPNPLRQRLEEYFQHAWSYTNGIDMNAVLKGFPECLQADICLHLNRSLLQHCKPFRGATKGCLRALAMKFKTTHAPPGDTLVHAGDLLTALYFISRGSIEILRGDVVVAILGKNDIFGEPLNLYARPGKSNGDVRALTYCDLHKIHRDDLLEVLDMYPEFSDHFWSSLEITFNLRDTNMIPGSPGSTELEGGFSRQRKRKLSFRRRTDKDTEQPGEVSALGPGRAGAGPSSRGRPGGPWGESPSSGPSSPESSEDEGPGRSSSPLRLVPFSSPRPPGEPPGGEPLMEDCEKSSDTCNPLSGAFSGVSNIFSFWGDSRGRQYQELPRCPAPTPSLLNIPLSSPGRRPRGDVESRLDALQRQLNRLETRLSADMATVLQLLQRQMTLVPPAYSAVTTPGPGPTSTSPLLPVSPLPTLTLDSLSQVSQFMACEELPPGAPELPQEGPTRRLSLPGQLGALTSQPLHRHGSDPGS

Compound	hERG current change (%, negative = inhibition) at 10uM [%]
C=CCNC(=O)CN1CCC(n2c(C)nc3cc(C(F)(F)F)ccc32)CC1	-62.1
COc1ccc(OC)c(C2CC(=O)N3CN(c4ccccc4)CSC3=C2C#N)c1 (centres unmarked)	9.38
Cc1nc2sc(C(c3cccs3)N3CCN(Cc4ccccc4)CC3)c(O)n2n1 (centres unmarked)	-81.2
Cc1c(CC(=O)N2C[C@H]3C[C@@H](C2)c2cccc(=O)n2C3)c(=O)oc2cc(O)c(Cl)cc12	9.44
Clc1ccc2c(c1)C(c1ccccc1Cl)=NCc1nnc(N3CCN(CCOc4ccccc4)CC3)n1-2.O=C(O)/C=C/C(=O)O	-72.7
CC(C)(CO)NCc1ccccc1OCC(=O)Nc1ccccc1	-14
O=C(CN1CCN(Cc2ccccc2)CC1)NC(c1ccccc1)c1ccccc1.O=C(O)C(=O)O	-59.8
CCS(=O)(=O)N1CCC(C(=O)N2CCOCC2)CC1	12
COc1ccc(C(=O)Oc2coc(CSc3nnc(NC(=O)c4cccs4)s3)cc2=O)cc1	24.2
CCOc1ccc(CSC2=NCCN2)cc1[N+](=O)[O-].Cl	-83.5
O=C(CSc1ncnc2c1oc1ccccc12)NCc1ccco1	-12.4
COCCNC(=S)N(CCc1c(C)[nH]c2ccc(F)cc12)Cc1cccnc1	-21.5
Cc1ccc(NC(=O)CSc2nnc3ccc(-c4cccnc4)nn23)cc1	-49.3
O=C(c1ccc(N2CCCC2)c([N+](=O)[O-])c1)N1CCN(c2ccccn2)CC1	-21.8
COc1ccc(-n2c(CN3CCC(C)CC3)nc3ccc([N+](=O)[O-])cc3c2=O)c(OC)c1	4.93
Cc1ccc(COCCN2CCN(S(=O)(=O)c3ccccc3)CCC2=O)cc1	-0.87
CCn1c(COc2ccccc2OC)nc2ccccc21	2.28
O=C(O)C(=O)O.O=C(c1ccncc1)N1CCN(C2CCC(c3ccccc3)CC2)CC1 (centres unmarked)	-63.4
CN(Cc1c(F)cccc1Cl)S(=O)(=O)c1cccs1	-19.8
COc1ccc(NC(=O)COC(=O)[C@@H]2CCCN2S(=O)(=O)c2ccccc2F)c(OC)c1	-18.2
Cc1ccc(Cn2c(Sc3nccc(C)n3)nc3c2c(=O)[nH]c(=O)n3C)cc1	-8.13
COc1ccccc1C(=O)NNC(=O)c1ccc(Br)o1	14
Cc1ccc(OCC(=O)N2CCN(Cc3ccc4c(c3)OCO4)CC2)cc1C	-24.6

Compound	hERG current change (%, negative = inhibition) at 10uM [%]
CCCCOC(=O)Nc1ccc(C(=O)OCCC)cc1	-12.9
NC(=S)Cc1nc2n(n1)Cc1ccccc1-2	21.6
CCN(CC)CCn1c2ccc(Cl)cc2c2nc(C)sc21.Cl	-68.2
CN(C)CCCOc1cccc(Cl)c1.O=C(O)C(=O)O	-19.5
Cc1cccc(NC(=O)c2ccc3c(=O)n4c(nc3c2)CCCCC4)n1	-67.2
Cc1ccccc1-c1ccc(/C=C2/SC(N3CCOCC3)=NC2=O)o1	-15.9
O=C(Nc1ccccc1N1CCCC1)c1ccc(Br)o1	-22.4
CCOC(=O)c1sc2nc(N3CCCC3)c3c(c2c1N)CC(C)(C)OC3	10.4
Cc1occc1C(=O)NNC(=O)c1nn(C)c(=O)c2ccccc12	8.46
Cc1cccc(N2CCN(C(=O)Cn3cccc3)CC2)c1C	2.77
COc1cc(OC)cc(C(=O)N2CCN(c3ccccc3F)CC2)c1	-11.6
Cc1ccc(C)c(SCC(=O)NNC(=O)c2csc(N3CCOCC3)n2)c1	-55.1
Cc1cc(S(=O)(=O)N2CCCC(C(=O)Nc3ccc(C(=O)O)cc3)C2)ccc1Cl (centres unmarked)	10.2
Cc1ccc(NC(=O)COC(=O)CSCC(=O)Nc2cc(C)on2)c(C)c1	-17.9
O=C(CSc1ccc(Cl)cc1)NNC(=O)c1cccnc1	-21
COc1ccc(CCC(C)N2CCC(CO)(Cc3ccccc3)CC2)cc1 (centres unmarked)	-73.4
CN1CCN(Cc2nc3c(c(=O)[nH]c(=O)n3C)n2CCc2ccccc2)CC1	-28.1
Clc1ccccc1CN1CCC(Cc2ccccc2)CC1	-12.1
Cn1c2c(c(=O)c3ccccc31)CCCC2	-4.88
COc1ccc(CN(C)C(=O)C2CCN(C(=O)Nc3ccccc3)CC2)cc1	-16.3
OCCC1CN(Cc2cccc3c2OCO3)CCN1Cc1ccccc1 (centres unmarked)	-3.38
CCc1cccc(NC(=O)CCc2c(C)nn(-c3ccc(N4CCCCC4)nn3)c2C)c1	-19
Br.CC(C)(C)C(=O)CN1C2=NCCCN2c2ccccc21	-75.8

Compound	hERG current change (%, negative = inhibition) at 10uM [%]
CCN(CC)c1cc(C)c2cc(NC(=O)c3ccccc3OC)ccc2n1	-18.6
COc1ccc(CCNC(=O)C2CCN(S(=O)(=O)c3ccc(-n4cnnn4)cc3)CC2)cc1OC	-13
Cc1c(NC(=S)Nc2ccccc2)c(=O)n(-c2ccccc2)n1C	32.9
Cc1ccc(NC(=O)C(C)OC(=O)CCNS(=O)(=O)c2ccc(C)cc2)cc1 (centres unmarked)	-16.5
CCCNS(=O)(=O)c1ccc(OCC(=O)N2CCN(Cc3ccccc3)CC2)cc1	-28.6
O=C(COC(=O)C1CCN(S(=O)(=O)c2cccs2)CC1)NCc1ccccc1	-23.6
Cc1ccc(-n2c(O)c(/C=N/NC(=O)c3ccncc3)c(=O)[nH]c2=O)cc1C	9.71
COc1ccc(N(C(C)C(=O)N/N=C/c2ccc(OC(C)C)cc2)S(C)(=O)=O)cc1 (centres unmarked)	-52.4
O=C(CN1CCN(c2ccc(F)cc2)CC1)Nc1ccccc1	6.74
CCCn1c2c(c(O)c(C(=O)NCc3ccccc3)c1=O)CCCC2	17
COCCCNC(=O)CCc1nc(-c2ccccc2)no1	9.36
COc1ccc(C(NC(=O)CN2CCCCCC2)c2ccc(OC)cc2)cc1	-65.9
COc1ccc(N2C(=O)CSC2c2cccs2)cc1 (centres unmarked)	-3.37
CCOC(=O)CSc1nc2sc3c(c2c(=O)n1-c1ccc(OC)cc1)CCN(C)C3	-5.76
O=C(CN1CCCC1)NC(c1ccccc1)c1ccccc1.O=C(O)C(=O)O	-34.7
COC(=O)C1=CO[C@@H](C)[C@@H]2CN(CCc3c[nH]c4ccccc34)CC[C@H]12	-57
OCC1(Cc2ccccc2)CCCN(Cc2ccn[nH]2)C1 (centres unmarked)	-11.8
COc1ccc(CN2C3CCCC2CC(NC(=O)Nc2ccccc2)C3)cc1 (centres unmarked)	-74.1
Cc1ccc(-c2cc(-c3ccc(C)cc3)[n+](-c3ccccc3)c(-c3ccc(C)cc3)c2)cc1.[O-][Cl+3]([O-])([O-])[O-]	-80.2
COCCn1c(SCC(=O)N2CCCCC2)nc2ccccc2c1=O	-49.3
CCc1ccc(NC(=O)C/C(C)=N/NC(=O)COc2ccc(C)cc2Br)cc1	-30.5
COc1ccc(NC(=O)CSCC(=O)Nc2ccccc2N2CCCC2)cc1	-7.76
CO/N=C/c1ccc(N2CCN(C(=O)c3ccc(C)cc3)CC2)c([N+](=O)[O-])c1	-74.9

Compound	hERG current change (%, negative = inhibition) at 10uM [%]
CC(C)CCNCC(O)CON=C1c2ccccc2-c2ccccc21 (centres unmarked)	-32.2
CCOc1ccc(NC(=O)c2ccc(Br)o2)c([N+](=O)[O-])c1	5.5
Cc1ccc(C)c2[nH]c(=O)c(CCNC(=O)C(C)(C)C)cc12	8.5
COc1cc(O)c(C(CCN2CCCCC2)c2ccc(N(C)C)cc2)c(OC)c1 (centres unmarked)	-8.43
O=[N+]([O-])c1ccc(N2CCN(C(=S)NC3CCCCC3)CC2)cc1	-53
COc1ccc(CCN2C(=O)C(Oc3ccccc3C)C2c2ccc3c(c2)OCO3)cc1 (centres unmarked)	-42.3
CCOC(=O)N1CCN(C(=O)CN(c2cccc(C(F)(F)F)c2)S(C)(=O)=O)CC1	-51.1
Cc1cccc(N(C)c2cc(C)nc3nc(C)nn23)c1	-15.8
O=C(CC(C(=O)O)c1ccc(Cl)cc1Cl)c1ccc(Cl)cc1 (centres unmarked)	11.4
CCC(c1nnc(SCC(=O)NCCc2ccc(Cl)cc2Cl)o1)N(C)C (centres unmarked)	-19.9
CCN1C(=O)C(CC(=O)Nc2ccc(OC)cc2)N(CCCN2CCN(c3ccc(F)cc3)CC2)C1=S (centres unmarked)	-37.6
Cc1ccc(NC(=O)CSc2nnc(CSc3nc(C)cc(C)n3)n2Cc2ccco2)c(C)c1	-39.5
COCCn1nnnc1CN(CCc1ccccc1)Cc1cc2ccc(C)cc2[nH]c1=O	-57.2
Cc1nc2ncnn2c(N2CCC(C(=O)NCC3CCCO3)CC2)c1Cc1ccccc1 (centres unmarked)	-17.6
COc1ccc2c(c1OC)C(=O)OC2c1c(O)n(Cc2ccc(F)cc2)c(=O)[nH]c1=O (centres unmarked)	3.09
Cc1ccc(NS(=O)(=O)c2ccc(-c3csc(C)n3)s2)c(C)c1	16
Cc1ccc(C(=O)N/C(=C/c2ccccc2)C(=O)NCC2CCCO2)cc1 (centres unmarked)	-21.7
CC(/C=C/c1ccccc1)=N\NC(=O)CNC(=O)c1ccccc1Cl	7.15
NNC(=O)c1ccc(COc2ccc([N+](=O)[O-])cc2)o1	-23.1
CC(C)NC(=O)C(=O)NCCCN1CCOCC1	25.1
